In PubChem BioAssay (NCATS):
Inconclusive results are not listed. A call without a number means that no potency is given here. Values without a mark were called inactive. Calls of active or inactive are those of the source. Calls come from the whole dose curve; as a rule, active = well fitted cell-killing curve with a large enough effect; inconclusive = small, poorly fitted or top-dose-only effect, or effect the other way; inactive = flat fitted curve, though single readings scatter.

What was measured:
[1] = test system: Tov-21-G; assay: Primary qHTS to identify gynecologic anti-cancer compounds using libraries of approved drugs and bioactive compounds (AID 1345084); conditions: Gynecologic cancer cell panel viability, ATPlite luminescence, 48 h; series mostly up to 57.5 µM; note: nearly all actives have a fitted effect of over 55% in size
Summary of the method: (§1)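 Cells, 1,000 per well, were allowed to settle for 16 h at 37 C before compound addition. Five concentrations were tested for 48 h, and viability was read by ATPlite luminescence after 15 min at room temperature.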

[2] = test system: Tov112D; assay: as above; conditions: Gynecologic cancer cell panel viability, ATPlite luminescence, 48 h; series mostly up to 57.5 µM
Summary of the method: as §1

Row | SMILES | Potency [1] | Potency [2] | activity change, negative = cytotoxicity [1] | activity change, negative = cytotoxicity [2]
1 | CCCCNc1nc(N)c2[nH]c(=O)n(Cc3ccc(OCCN(C)C)nc3)c2n1 | inactive | inactive |  | 
2 | CCOC(=O)C(CCc1ccccc1)NC1CCCN2CCCC(C(=O)O)N2C1=O (configuration not stated) | inactive | inactive |  | 
3 | CC(C)CC[C@@H](O)[C@](C)(O)[C@H]1CC[C@@]2(O)C3=CC(=O)[C@@H]4C[C@@H](O)[C@@H](O)C[C@]4(C)[C@H]3CC[C@]12C | inactive | inactive |  | 
4 | O=C(O)c1ccncc1Nc1nn(CCN2CCC(F)(F)CC2)c2ccc(F)cc12 | inactive | inactive |  | 
5 | O=[N+]([O-])c1cc(Cl)ccc1S(=O)(=O)N1CCN(Cc2ccccc2)CC1 | inactive | inactive |  | 
6 | O=C(NC/C=C/CN1CCN(c2cccc(Cl)c2Cl)CC1)c1ccc(-c2ccccn2)cc1 | inactive | inactive |  | 
7 | Cn1nccc1-c1ccccc1Oc1ccc(S(=O)(=O)Nc2nccs2)cc1C#N | inactive | inactive |  | 
8 | Cc1cc(O[C@@H]2O[C@H](COC(=O)CC(=O)O)[C@@H](O)[C@H](O)[C@H]2O)c(C(C)C)cc1O | inactive | inactive |  | 
9 | C=C1CC[C@H]2[C@@](C)(CCC(OC3OC(CO)C(O)C(O)C3O)[C@@]2(C)CO)C1C(=O)CC1=CCOC1=O (some centres not stated) | inactive | inactive |  | 
10 | COc1ccc(C(=O)NCc2cc(C(C)C)no2)cc1OC1CCN(C)CC1 | inactive | inactive |  | 
11 | COc1ccccc1N1CCN(CCCCNC(=O)c2ccc(-c3cscn3)cc2)CC1 | inactive | inactive |  | 
12 | Cc1ncc(Cl)cc1NCc1ccc(C(=O)NC(CC2CCCC2)C(=O)NC2CC2)s1 (configuration not stated) | inactive | inactive |  | 
13 | CC1(C)C[C@H]2C=C(C=O)[C@]3(C(=O)O)C[C@]3(C)[C@H]2C1 | inactive | inactive |  | 
14 | C=C1C(O)C(OC(=O)c2ccccc2)C2C(C)(C(=O)O)CCCC2(C)C1CC/C(C)=C\CO (configuration not stated) | inactive | inactive |  | 
15 | COC(=O)C1=CO[C@@H](O[C@@H]2O[C@H](CO)[C@@H](O)[C@H](O)[C@H]2O)[C@@H]2C(C)CC(=O)[C@]12O (some centres not stated) | inactive | inactive |  | 
16 | COc1c2c(c(C)c3c1C(=O)OC3)OC1(C)CC(O)C34OC(OC)(CC(O)C3(C)C1C2)OC4(C)C (configuration not stated) | inactive | inactive |  | 
17 | O=C(OC(C(F)(F)F)C(F)(F)F)N1CCN(Cc2cccc(Oc3ccccc3)c2)CC1 | inactive | inactive |  | 
18 | CC1(C)CC[C@]2(C(=O)O[C@@H]3O[C@H](CO[C@@H]4O[C@H](CO[C@@H]5O[C@H](CO)[C@H](O)[C@H](O)[C@H]5O)[C@@H](O)[C@H](O)[C@H]4O)[C@@H](O)[C@H](O[C@@H]4O[C@H](CO)[C@@H](O)[C@H](O)[C@H]4O)[C@H]3O)[C@H](O)C[C@]3(C)C(=CCC4[C@@]5(C)CC[C@H](O[C@@H]6OC[C@@H](O)[C@H](O)[C@H]6O)[C@@](C)(C(=O)O)C5CC[C@]43C)[C@@H]2C1 (some centres not stated) |  |  | 9.11% [at 6.55 µM] | 3.01% [at 6.55 µM]
19 | CC1CCC23COC(=O)C2=CC(O)CC3C1(C)CCc1ccoc1 (configuration not stated) | inactive | inactive |  | 
20 | C=CCc1ccc(O[C@@H]2O[C@H](CO)[C@@H](O)[C@H](O)[C@H]2O)c(O[C@@H]2O[C@H](CO)[C@@H](O)[C@H](O)[C@H]2O)c1 | inactive | inactive |  | 
21 | CC1(C)CC[C@]2(C(=O)O)CC[C@]3(C)C(=CCC4[C@@]5(C)C[C@@H](O)[C@H](O)[C@@](C)(CO)C5[C@H](O)C[C@]43C)[C@@H]2C1 (some centres not stated) | inactive | inactive |  | 
22 | O=C(OC[C@H]1O[C@H](O[C@H]2CO[C@H](CO)[C@@H](O)[C@@H]2O)[C@H](O)[C@@H](O)[C@H]1O)c1ccccc1 | inactive | inactive |  | 
23 | CC1(C)CC[C@]2(C(=O)O[C@@H]3O[C@H](CO[C@@H]4O[C@H](CO)[C@@H](O)[C@H](O)[C@H]4O)[C@@H](O)[C@H](O[C@@H]4O[C@H](CO)[C@@H](O)[C@H](O)[C@H]4O)[C@H]3O)[C@H](O)C[C@]3(C)C(=CCC4[C@@]5(C)CC[C@H](O[C@@H]6OC[C@@H](O)[C@H](O)[C@H]6O)[C@@](C)(C(=O)O)C5CC[C@]43C)[C@@H]2C1 (some centres not stated) |  |  | 3.95% [at 11.6 µM] | -6.08% [at 11.6 µM]
24 | NC(=O)c1ccc(F)c2c1C[C@@H](N(C1CCC1)C1CCC1)CO2 | inactive | inactive |  | 
25 | O=C(O)/C=C/c1ccc(O[C@@H]2O[C@H](CO)[C@@H](O)[C@H](O)[C@H]2O)cc1 | inactive | inactive |  | 
26 | CC(C)c1ccc2c(c1)[C@H](O)CC1[C@@](C)(C(=O)O)CCC[C@]21C (some centres not stated) | inactive | inactive |  | 
